From PubChem BioAssay
HIF-2a inh: blocks HIF-2a reporter activity; hit rate 0.72% among 360,000; inhibition, % at 18.8 µM; 786-0 RCC cells HIF-2a reporter, luciferase luminescence, overnight;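 active = inhibition of the luminescence signal of 40% or more relative to plate controls, in a single-dose primary screen at 18.75 µM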
Shn3 inh set2: reduces Shn3 3'UTR luciferase signal in osteoblasts. hit rate 0.52% among 360,000. Clone20 osteoblast Shn3 3'UTR firefly luciferase, 24 h. inhibition, % at 12.5 µM. AID 588674;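 active = mean inhibition of at least 75% with every replicate also reaching 75%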;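 also: 0% = median of neutral control wells and 100% = pilot-screen positive control compound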
MITF TRPM1 inh: inhibitors of MITF-driven TRPM1 promoter in melanoma cells; hit rate 0.83% among 330,000; SK-MEL-5 TRPM1 promoter luciferase, 24 h; inhibition, % at 12.5 µM; AID 488899;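 active = mean inhibition across replicates of 60% or more, whatever share of single replicates reaches that level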
KKLEB tox: CF airway cell cytotoxicity counter-screen; KKLEB CF airway cells viability, ATPlite luminescence, overnight; hits give low values; cells stimulated with P. aeruginosa culture filtrate; hit rate 0.36% among 360,000; AID 602141; activity change (cytotoxicity), % at 5 µM;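 active = corrected activity change at or below -50% at 5 µM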
Peg3 prom inh: reduces Peg3 promoter-driven luciferase expression in HeLa; HeLa PEG-Prom luciferase reporter, luminescence, overnight; inhibition, % at 20 µM; hit rate 1.7% among 360,000; AID 588405;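 active = inhibition of at least 50% at 20 µM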
CF NFkB block: blocks PAF-induced NF-kB reporter in cystic fibrosis cells; AID 588850; inhibition, % at 5 µM; hit rate 0.86% among 360,000; KKLEB NF-kB-GFP reporter, GFP fluorescence overnight;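 active = at least 50% inhibition at 5 µM, scaled per plate between neutral and stimulator controls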;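 also: PAF is a Pseudomonas aeruginosa culture filtrate used as stimulus; plate controls were PAF-stimulated DMSO wells for no effect and unstimulated DMSO wells for full effect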
* marks the source's active call; other numbers are inactive results; . = not tested or not shown. A selection: hits, their analogues and other compounds. The true share with any hit is near 2.8%.

SMILES	HIF-2a inh	Shn3 inh set2	MITF TRPM1 inh	KKLEB tox	Peg3 prom inh	CF NFkB block
Nc1ccc(N=Nc2ccccc2)c(N)n1	-328.0	-97.5	-89.8	-10.3	-317.5	63.4*
CC(=O)C1=C(O)CC(c2ccccc2)CC1=NCCc1c(C)[nH]c2ccc(C)cc12 (configuration not stated)	4.0	2.6	.	-2.3	-0.7	0.1
O=C(COC(=O)CCC(=O)c1ccc(F)cc1)Nc1ccc(Cl)cn1	1.8	-10.1	5.2	-2.6	8.5	-2.4
O=S(=O)(c1cnc(Cl)c(Cl)c1)N1CCCc2ccccc21	21.5	-35.4	-5.3	14.2	51.5*	-8.2
COc1ccc(/C(C)=N/NC2=NCCN2)cc1Cl	9.3	26.8	2.2	6.8	6.8	0.6
O=C(NNC(=S)Nc1cccc(C(F)(F)F)c1)c1ccccc1Cl	-71.7	3.2	-1.1	6.7	10.1	-6.5
N#C/C(N=Nc1ccccc1O)=N\Nc1ccccc1O	-70.7	34.5	69.1*	0.6	66.6*	-46.3
CCN(C(=O)c1ccc(C(C)(C)C)cc1)c1nnc(Cn2nnc3ccccc32)s1	28.8	93.4*	39.4	-11.3	25.0	4.0
Cc1cc(NC(=O)C(C)SCC(=O)OC(C)C(=O)Nc2ccc(F)cc2Cl)no1 (configuration not stated)	10.0	-0.4	0.3	4.5	0.7	19.8
Cc1c(CCCl)c(Cl)n2c(nc3ccccc32)c1C#N	83.7*	98.7*	97.4*	-84.8*	101.0*	77.5*
COc1ccccc1-c1cc(C(F)(F)F)nc(S(=O)(=O)CCCC(=O)O)n1	-1.2	2.9	12.2	-39.8	2.4	33.3
Cc1ccc2nc(-c3ccc(SCC(=O)Nc4nnc(C)s4)nc3)[nH]c2c1	-34.8	-24.1	-3.2	4.8	98.6*	-16.3
O=C(NCCc1ccc(F)cc1)Nc1ccc([N+](=O)[O-])cc1	-110.7	17.7	-15.3	14.5	-56.2	-27.6
CCC(CO)Oc1cc(NCc2ccccc2)c2ncn(C(C)C)c2c1 (configuration not stated)	5.0	11.2	12.7	-4.5	15.1	7.9
O=C1NC[C@H](c2ccccc2)OC(=O)[C@@H](Cc2ccc(F)cc2)C/C=C\C[C@H]1CC(=O)N(CCO)Cc1ccccc1	6.0	27.2	23.9	-53.1*	68.3*	84.4*
CCN(CC)c1ccc(C2NC(=O)c3ccccc3N2)cc1 (configuration not stated)	4.2	22.1	58.0	-80.1*	35.9	-11.1
Cc1cccc(C)c1NC(=O)CSc1n[nH]c(=O)n1C1CC1	9.1	3.0	3.3	14.2	11.6	7.6
Cc1ccc(/C=C/C(=O)N2CC(C)CC(C)C2)o1 (configuration not stated)	39.0	26.9	8.6	6.2	75.7*	11.1
COc1ccc(Sc2ccc(-c3nc4cnccn4c3NC3CCCCC3)cc2OC)cc1	14.9	55.6	-0.1	-6.4	63.5*	3.0
COc1ccc(CCNC2=C(Cl)C(=O)N(CCc3ccc(OC)c(OC)c3)C2=O)cc1OC	20.4	80.0	48.6	-11.7	79.9*	-1.6
Cc1cc(C)cc(N2C(=O)C=CC2=O)c1	-36.3	94.2*	50.9	-34.3	106.2*	89.0*
CCOc1cc(/C=C/C(=O)c2ccc3c(c2)OCCO3)ccc1OCC(=O)N(C)C	32.0	-7.5	.	-16.4	63.2*	14.9
O=C(OCc1ccccc1)c1cccc(-c2nnc(-c3ccccc3)o2)c1	10.6	-49.5	-24.7	6.4	-112.2	-11.6
CCN(CC)S(=O)(=O)c1cccc(NC(=O)CNc2cccc(S(=O)(=O)N3CCCC3)c2)c1	24.7	86.8*	43.7	-2.6	13.3	18.3
Cc1ccc(S(=O)(=O)N(C)C[C@@H]2OCc3cn(nn3)CCCC(=O)N([C@@H](C)CO)C[C@H]2C)cc1	3.3	-11.3	.	0.0	1.3	4.5
O=C(CCNC(=O)c1ccccc1Cl)NCC(c1ccco1)N1CCCC1 (configuration not stated)	-1.6	10.4	14.1	-1.5	11.1	6.0
